From PubChem BioAssay AID588727 (Southern Research Specialized Biocontainment Screening …, 2011) come the findings set out here.

This test in a line: inhibitors of VEEV TC-83 cytopathic effect, confirmation, Vero cells (AID 588727). To be noted: VEEV TC-83 cytopathic effect inhibition, at 20 µM. (Protection from cytopathic effect is a common read-out in antiviral testing.)
Setting [1] is: stronger effect = higher value unless noted.
[2] abbreviates: measured here: 10K pilot screen inhibition, stronger effect = higher value.

About 450 (0.13%) of roughly 350,000 compounds were called active. How the calls were made is not given here. Not all results are given here. Entries with a potency or affinity are not part of this list. Where a SMILES comes first, the peptide text is derived from it. The star is where a group is joined. CH2Cl = ClC*

With `CCOC(=O)N1CCN(C(=O)CCNS(=O)(=O)c2ccccc2)CC1`, under setting [1], the inhibition (in general, the relative decrease from the control value, in per cent) is 1.37% (inactive). As to `CCOC(=O)c1[nH]c(COC(=O)c2ccccc2NC(=O)c2ccco2)c(C(=O)OCC)c1C`, the inhibition reads like this: (stronger effect = higher value) 1.08% (inactive); under setting [2], 3.34%. Consider `CCCCN(C(=O)CSc1nc(CCC)cc(=O)[nH]1)c1c(N)n(Cc2ccccc2)c(=O)[nH]c1=O`, for which the inhibition under setting [1] is 0.91% (inactive).

Turning to `O=c1oc(C2(O)CCCCC2)cc2ccc(Br)cc12`, the inhibition was 0.16% (inactive) (stronger effect = higher value) and 1.56% under setting [2]. Regarding `O=c1oc(C2(O)CCCCC2)cc2ccccc12`, the inhibition under setting [1] was 0.11% (inactive). The same measure, in the same setting: the same measure for `COc1ccc(OC)c(NC(=O)c2ccc3c(c2)OCO3)c1`: “inactive”; for `CCCc1nc2c(s1)CCc1onc(-c3cccc([N+](=O)[O-])c3)c1-2`: 0.11% (inactive); for `CN1CCN(c2ccc(NC(=O)c3ccc(-c4ccc(Br)cc4)o3)cc2)CC1`: 9.39% (inactive).

For the compound `CN1CCN(c2ccc(NC(=O)c3ccc(-c4ccc(Cl)cc4)o3)cc2)CC1`, the inhibition under setting [1] was 10.7% (inactive). Same read-out and setting: the same measure for `O=C(CN(C(=O)c1csnn1)c1cccc(C(F)(F)F)c1)NCCc1ccccc1`: “inactive”. On the same count and under the same terms, the value for `O=[N+]([O-])c1cccc(C2=NC(c3ccccc3)CO2)c1` (configuration not stated) was 0.23% (inactive); that for `O=[N+]([O-])c1ccc(-[n+]2c(-c3ccccc3)cc(-c3ccccc3)cc2-c2ccccc2)cc1` was 2.23% (inactive); that for `O=C1CCC(C(=O)N2CCN(c3ccc(F)cc3)CC2)CN1CC1CCCCC1` (configuration not stated) was 0.83% (inactive). Still for that read-out and setting: the same measure for `Cc1onc(-c2ccccc2)c1C(=O)NNC(=S)NC(=O)c1ccc(Br)cc1`: 3.29% (inactive); for `Cc1onc(-c2ccccc2)c1C(=O)NC(=S)NNC(=O)c1ccc(O)cc1O`: 12.2% (inactive); for `Nc1nnnn1/N=C/C(Br)=C/c1ccccc1`: 12.1% (inactive). In the case of `BrC(=C\c1ccccc1)/C=N/n1cnnc1`, the inhibition under setting [1] was 5.75% (inactive). On the same count and under the same terms, the same measure for `Cc1ccc(-c2cc(C(F)F)n3ncc(C(=O)N4CCN(c5ccccn5)CC4)c3n2)cc1`: 8.27% (inactive); for `O=C(NCc1ccccc1)c1ncn[nH]1`: “inactive”; for `O=C(Nc1ccccc1Cl)C1CCCN(S(=O)(=O)c2ccc(-n3cnnn3)cc2)C1` (configuration not stated): 0.96% (inactive). Still for that read-out and setting: the same measure for `COc1cccc(-c2ccc(NC(=O)C3CCCN(Cc4cnn(C)c4C)C3)cc2)c1` (configuration not stated): 23.7% (inactive); for `COc1cccc(-c2ccc(NC(=O)C3CCCN(Cc4cnc(C)s4)C3)cc2)c1` (configuration not stated): 2.02% (inactive); for `Cn1cc(CN2CCC(C(=O)Nc3cccc(-c4cccc(F)c4)c3)CC2)cn1`: 5.64% (inactive). Consider `COc1cccc(-c2ccc(NC(=O)C3CCCN(Cc4cnn(C(C)C)c4)C3)cc2)c1` (configuration not stated), for which the inhibition under setting [1] was 21.3% (inactive). In the case of `Cc1ncc(CN2CCCC(C(=O)Nc3ccc(-c4cccc(F)c4)cc3)C2)cn1` (configuration not stated), under setting [1], the inhibition was 5.3% (inactive). The same measure, in the same setting: the value for `Cc1ncc(CN2CCCC(C(=O)Nc3ccc(-c4ccco4)cc3)C2)n1C` (configuration not stated) was 5.05% (inactive); that for `COC(=O)C(O)(c1ccc(N(C)C(=O)c2ccc(Cl)c(Cl)c2)cc1)C(F)(F)F` (configuration not stated) was 0.88% (inactive); that for `CCOC(=O)c1c(S(=O)(=O)N2c3ccccc3CC2C)c(C)n(C)c1C` (configuration not stated) was “inactive”. The same measure, in the same setting: the value for `Cc1c(NC(=O)c2ccc(Br)s2)c(=O)n(-c2ccccc2)n1C` was 0.26% (inactive); that for `O=C(N[C@@H](Cc1ccccc1)C(=O)CCl)OCc1ccccc1` was 8.46% (inactive); that for `CC(=O)NC(CC(C)C)C(=O)NC(Cc1ccccc1)C(=O)CCl` (stereo not drawn) (Ac-Leu-Phe-CH2Cl; configuration not given here) was 6.56% (inactive). Still for that read-out and setting: the same measure for `Cc1nc(-c2ccc(Cl)cc2)sc1C1(C)CC(c2cccc(F)c2)=NO1` (configuration not stated): 2.59% (inactive); for `C[C@]12CCC(O)CC1CCC1C2CC[C@]2(C)C(c3cc(C(F)(F)F)n[nH]3)CCC12` (some centres not stated): “inactive”.

Take `CN(C)CCNC(=O)c1ccccc1-c1cc2ccccc2c(=O)o1`: the inhibition under setting [1] was 0.53% (inactive).

As to `COc1ccc(C(=O)Nc2cc3c(cc2OC)CCCC3)cc1Br`, the inhibition under setting [1] is 1.28% (inactive). Same read-out and setting: the value for `COc1cc2c(cc1NC(=O)c1cccc(F)c1)CCCC2` was 0.61% (inactive); that for `CCOc1ccc(NC(=O)CN(C)C(=O)CCc2nc3ccccc3c(=O)[nH]2)cc1OCC` was “inactive”; that for `CC1(C)Cc2cccc(OCC(=O)Nc3cccnc3)c2O1` was 7.7% (inactive). On the same count and under the same terms, the same measure for `CC1(C)Cc2cccc(OCC(=O)Nc3nccs3)c2O1`: 7.27% (inactive); for `CCCC(=O)C1C(=O)CC(CC(C)SCC)CC1=O` (configuration not stated): 0.43% (inactive); for `O=C1/C(=C/c2cccnc2)Oc2cc(OS(=O)(=O)c3ccc(F)cc3)ccc21`: 0.87% (inactive). Still for that read-out and setting: the same measure for `CCc1c(C(=O)NC2CCCCC2)[nH]c(C)c1C(C)=O`: “inactive”. `CC(=O)c1c(C)[nH]c(C(=O)NC2CCSc3ccccc32)c1C` (configuration not stated): the inhibition under setting [1] was 4.81% (inactive). Still for that read-out and setting: the value for `COc1ccc(N2C(=O)CC(N3CCN(c4ccc(Cl)cc4)CC3)C2=O)cc1` (configuration not stated) was 0.34% (inactive); that for `CCc1nnc(NC(=O)Cc2c[nH]c3ccccc23)s1` was 0.4% (inactive); that for `O=C(Cc1coc2ccc3ccccc3c12)Nc1nccs1` was 2.66% (inactive). Still for that read-out and setting: the same measure for `Cc1cc2occ(CC(=O)Nc3nnc(C4CC4)s3)c2cc1C`: 0.7% (inactive); for `CCC(CC)c1nnc(NC(=O)Cc2c[nH]c3ccccc23)s1`: 3.52% (inactive); for `CC(=O)c1cccc(N=Cc2c(O)c3ccccc3oc2=O)c1`: 8.95% (inactive). Still for that read-out and setting: the value for `Cc1[nH]c2ccccc2c1C(C[N+](=O)[O-])c1ccco1` (configuration not stated) was 1.43% (inactive). Turning to `COc1cc(S(=O)(=O)N2CCN(C)CC2)c(OC)cc1Cl`, the inhibition entry under setting [1] was “inactive”.

`O=C(CNCCO)NC12CC3CC(CC(C3)C1)C2`: under setting [1], the inhibition is 2.6% (inactive). On the same count and under the same terms, the same measure for `COCCC(=O)NC12CC3CC(CC(C3)C1)C2`: “inactive”.

For the compound `Oc1ccc(Cl)cc1N=Nc1ccccc1`, the inhibition result under setting [1] was “inactive”. With `Oc1ccc(N=Nc2n[nH]c(-c3ccc(Cl)cc3)n2)cc1`, the inhibition under setting [1] was 1.16% (inactive). In the case of `COc1ccccc1-c1n[nH]c(=S)o1`, under setting [1], the inhibition is 0.85% (inactive). On the same count and under the same terms, the same measure for `CC(=O)Nc1ccc(S(=O)(=O)N2CCCc3ccccc32)cc1`: “inactive”; for `COC(=O)Nc1ccc(S(=O)(=O)N2CCCc3ccccc32)cc1`: “inactive”; for `O=C(O)c1ccc(Sc2ccccn2)c([N+](=O)[O-])c1`: 0.39% (inactive). On the same count and under the same terms, the value for `N/C(CS(=O)(=O)c1ccccc1)=N\OC(=O)c1ccc(F)cc1` was 1.85% (inactive); that for `c1ccc(Oc2nc(NCc3ccco3)nc(NCc3ccco3)n2)cc1` was 4.2% (inactive). Take `Cc1ccc(S(=O)(=O)Nc2cccc3cccnc23)cc1`: the inhibition under setting [1] is 5.25% (inactive). Same read-out and setting: the value for `Cc1ccc(NS(=O)(=O)c2cccc3cccnc23)c(Cl)c1` was 1.97% (inactive); that for `O=S1(=O)N=C2CCCCCN2C(c2ccc(Cl)cc2)N1` (configuration not stated) was 0.81% (inactive). Still for that read-out and setting: the value for `CCCCN1C(Nc2ccccc2)=NC[C@@H]1C` was 0.29% (inactive); that for `COc1ccc(C(C(=O)NC2CCCC2)N(C(=O)c2ccco2)c2ccc(OC)c(OC)c2)cc1` (configuration not stated) was 0.66% (inactive); that for `CC(C)NC(=O)N(C)C[C@@H]1Oc2c(NS(=O)(=O)c3ccccc3)cccc2C(=O)N([C@@H](C)CO)C[C@@H]1C` was 0.31% (inactive). Still for that read-out and setting: the value for `O=c1nc(/C=C/c2ccc(O)c(O)c2)oc2ccccc12` was 1.28% (inactive).

Take `COc1ccc(/C=C/c2nc3ccccc3c(=O)o2)cc1`: the inhibition under setting [1] was 3.84% (inactive). For `O=C1NC(=O)c2cc(NC(=O)c3cccc4ccccc34)ccc21`, the inhibition under setting [1] is 2.09% (inactive). Same read-out and setting: the value for `C[C@]1(O)CCC2C3CC[C@@H]4CC(=O)CC[C@]4(C)C3CC[C@@]21C` (some centres not stated) was “inactive”.

With `CC12CCC(=O)CC1CCC1C2CCC2(C)C1CCC2(O)C(=O)CO` (configuration not stated), the inhibition under setting [1] is 10.6% (inactive).

Consider `Cn1cc(CN2CCC(CO)CC2)c(-c2ccc(Oc3ccccc3)cc2)n1`, for which the inhibition under setting [1] is 0.54% (inactive). On the same count and under the same terms, the value for `Cn1cc(CN2CCC(O)CC2)c(-c2ccc(Oc3ccccc3)cc2)n1` was 1.33% (inactive); that for `COc1cccc(CN2CC(C(=O)NCCCn3ccnc3C)CCC2=O)c1` (configuration not stated) was 0.67% (inactive).

For `CC(C)c1nnc(SCC(=O)N2CCc3ccccc32)n1N`, the inhibition entry under setting [1] is “inactive”. Still for that read-out and setting: the value for `C/C(=N\NC(=O)c1c(C)nc2ccccn12)c1cccc([N+](=O)[O-])c1` was 0.31% (inactive); that for `COc1ccc(/C=C/C(=O)c2c(C)nc3ccccn23)cc1` was 5.86% (inactive). Same read-out and setting: the value for `Cc1ccc(S(=O)(=O)NNC(=O)c2sc(NS(=O)(=O)c3ccccc3)nc2C)cc1` was 2.55% (inactive); that for `COc1ccc(CNC(=O)C(C)Sc2nc3ccccc3c(=O)n2CCCN2CCOCC2)cc1` (configuration not stated) was 0.34% (inactive).

As to `CC(=O)c1cccc(NC(=O)CSc2nc3ccccc3c(=O)n2CCCN2CCOCC2)c1`, the inhibition under setting [1] is 8.56% (inactive).

For `c1ccc(-c2nnnc3ccccc23)cc1`, under setting [1], the inhibition is 0.46% (inactive). Still for that read-out and setting: the value for `Cc1ccc2nnnc(-c3ccccc3)c2c1` was 0.17% (inactive); that for `COC(c1ccccc1)c1nc2ccccc2[nH]c1=O` (configuration not stated) was 0.57% (inactive). On the same count and under the same terms, the value for `O=C(CCCSc1nc2ccccc2[nH]1)Nc1ccccc1` was “inactive”. The same measure, in the same setting: the same measure for `COc1cc(NC(=S)NC(=O)c2c(OC)cccc2OC)ccc1NC(=O)c1cccs1`: 3.81% (inactive); for `COc1cc(NC(=S)NC(=O)c2cc(C)cc(C)c2)ccc1NC(=O)c1cccs1`: 8.93% (inactive). `Cc1ccc(Cl)cc1Nc1nc(N2CCOCC2)nc(N2CCOCC2)n1`: under setting [1], the inhibition entry was “inactive”. The same measure, in the same setting: the same measure for `O=C(CC(=O)c1ccccc1O)c1cccc(F)c1`: 2.48% (inactive). Same read-out and setting: the same measure for `Cc1ccc(C(=O)CC(=O)c2cccc(F)c2)c(O)c1`: 1.73% (inactive); for `CC(C)(C)c1ccc(C(=O)CC(=O)c2cc(Cl)ccc2O)cc1`: 1.44% (inactive).

As for `Cc1ccc(O)c(C(=O)CC(=O)c2ccc(C(C)(C)C)cc2)c1`, under setting [1], the inhibition is 2.3% (inactive).

Turning to `CCN(CC)C(=O)Cn1cc(S(=O)(=O)CC(=O)N2CCOCC2)c2ccccc21`, the inhibition under setting [1] was 1.34% (inactive).

Consider `CCc1cccc(CC)c1-n1c(SCc2cc(=O)n3ccsc3n2)nnc1-c1cccnc1`, for which, under setting [1], the inhibition result was “inactive”. Same read-out and setting: the same measure for `CN(C(=O)COC(=O)/C=C/c1ccc(S(=O)(=O)N2CCc3ccccc32)cc1)C1CCS(=O)(=O)C1` (configuration not stated): 0.84% (inactive).
